Experimental findings from PubChem BioAssay (NCATS) are described below.

Inconclusive results are not listed. The source made the active and inactive calls. Calls come from the whole dose curve; as a rule, active = well fitted curve in either direction with a large enough effect (not every such curve was filed as active); inconclusive = small, poorly fitted or top-dose-only effect, or another doubt; inactive = flat fitted curve, though single readings scatter.
% is set by controls: 0 for no effect and ±100 for the full control effect.

The nature of the test: AP1 Signaling Pathway (AID 357).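 Note: ME-180 reporter cells stimulated with EGF at its EC50 level.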 The note with it: ME-180 (cervical carcinoma) AP-1-bla reporter, EGF-induced, beta-lactamase ratio, 5 h; at 17.2 µM (top of the series) unless noted. Summed up:
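Beta-lactamase reporter under AP-1 response element, ME-180 background. Stimulus: EC50 EGF. Compound exposure 5 h, 37 °C. Detection: CCF4, 2.5 h RT, 460/530 nm. Values: AC50 from titration.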
For `CC(C)(C)c1ccc(O)c(N)c1`, the activity change, negative = inhibition is 3.38% (inactive).
Consider `CCOC(=O)CSc1nc(-c2ccc3c(c2)OCO3)ccc1C#N`, for which the activity change, negative = inhibition was 7.89% (inactive).
Next, `C=C(C)CSC1=C(C#N)C(c2ccsc2)CC(=O)N1` (centres undefined): -7.58% (inactive).
Turning to `COc1ccccc1N(Cc1cc2cccc(C)c2[nH]c1=O)C(=O)C(C)C`, the activity change, negative = inhibition is -14.8% (inactive).
In the case of `CCOC(=O)CCc1c(C)c(C#N)c2nc3ccccc3n2c1-n1ccnc1C`, the activity change, negative = inhibition was -3.36% (inactive).
With `CCn1cc(/C=N/O)c(C)n1` the figure was -0.439% (inactive); with `CCOC(=O)c1[nH]c2cc3c(cc2c1NC(=O)CN1CCC2(CC1)OCCO2)OCO3`, -29.3% (inactive); with `Cc1c(C)n(C(=O)CSc2nccn2C)c2ccccc12`, 14.1% (inactive).
With `COc1cccc(OC)c1C(=O)Nc1nc2ccc(S(C)(=O)=O)cc2s1` the figure was -25.1% (inactive).
Next, `COC(=O)CSCC(=O)Nc1cc2c(cc1C(C)=O)OCO2`: -1.75% (inactive).
With `CC(=O)c1c(OCC(=O)O)ccc2c(C)cc(=O)oc12`, the activity change, negative = inhibition was 15% (inactive).
For `CC(=O)[C@H]1[C@@H]2C(=O)N(c3cccc(Cl)c3)C(=O)[C@@H]2[C@H]2c3ccccc3C=CN21`, the activity change, negative = inhibition was -11% (inactive).
Next, `Cc1cc(COc2ccccc2OCCN2CCN(C)CC2)no1`: 21.4% (inactive); `COc1cccc(N2C(=O)C(O)=C(C(C)=O)C2c2ccc(OC)c(OC)c2)c1` (centres undefined): -12.6% (inactive).
In the case of `CCCc1nnc(NC(=O)Nc2ccccc2OC)s1`, the activity change, negative = inhibition was 0.551% (inactive).
Next, `Cn1c(OCc2cccnc2)nc2c1c(=O)n(Cc1ccccc1)c(=O)n2C`: -12.1% (inactive).
For the compound `O=C1C2CC=C(Cl)CC2C(=O)N1CNc1ccccn1` (centres undefined), the activity change, negative = inhibition is -0.589% (inactive).
With `COc1cc(C)nc(Oc2ccc(=O)[nH]n2)n1` the figure was 16.4% (inactive).
With `CCOP(=O)(c1ccccc1)C1(C#N)CCCC1` (centres undefined) the figure was 8.95% (inactive).
Next, `CC12CCC(=O)N1c1c(sc3nc(N4CCOCC4)c4c(c13)CCCC4)C(=O)N2` (centres undefined): -25.1% (inactive).
In the case of `CCCOc1ccc(C2NC(=O)NC2=O)cc1` (centres undefined), the activity change, negative = inhibition is 5.97% (inactive).
With `CC(=O)Nc1cccc(NC(=O)CSc2nc(C)c(C)c(C)c2C#N)c1` the figure was -13.8% (inactive); with `Cn1c(O)c(C=Nc2ccc(Cc3ccncc3)cc2)c(=O)n(C)c1=O`, -2.77% (inactive).
With `COc1cc(C)nc(Nc2nc(C)c(C(C)=O)s2)n1` the figure was 12.9% (inactive); with `CN(C)c1nc2sc3c(c2c(=O)n1C)CC(C)(C)OC3`, -6.89% (inactive).
Take `Cc1c(=O)n(OCc2c(F)cccc2F)c2ccccc2[n+]1[O-]`: the activity change, negative = inhibition is -5.17% (inactive).
For `COc1ccccc1Cn1c2nc3ccccc3nc2c2c(=O)n(CC(C)C)cnc21`, the activity change, negative = inhibition was -14.3% (inactive).
With `COc1ccc(OC)c(C2C(C(=O)c3ccco3)=C(O)C(=O)N2CCCN2CCOCC2)c1` (centres undefined) the figure was 11.5% (inactive); with `Cc1cc(CCC(=O)O)c(C)cc1CCC(=O)O`, 14.2% (inactive).
Consider `CCSc1nnc(NC(=O)C(C)(C(F)(F)F)C(F)(F)F)s1`, for which the activity change, negative = inhibition was -11.1% (inactive).
Regarding `CCOC(=O)C(C#N)C(Cc1ccccc1)c1ccco1` (centres undefined), the activity change, negative = inhibition is -10.1% (inactive).
Consider `CCOCCn1c(SCc2c(F)cccc2Cl)nc2c1c(=O)[nH]c(=O)n2C`, for which the activity change, negative = inhibition was -8.65% (inactive).
With `Cn1cc(Cl)nc1C(O)c1ccccc1` (centres undefined) the figure was 2.37% (inactive); with `Cc1c(/C(O)=C2/C(=O)C(=O)N(CCCN3CCOCC3)C2c2ccncc2)cnn1-c1ccccc1` (centres undefined), 5.29% (inactive).
Take `Clc1ccc(-c2nn3c(-c4cccc(Cl)c4)nnc3s2)cc1`: the activity change, negative = inhibition is 10.2% (inactive).
Next, `CCN(CC)CCCN1C(=O)C(O)=C(C(=O)c2ccc(C)o2)C1c1ccc(C)o1` (centres undefined): 5.4% (inactive); `CCOC(=O)N1CCN(/C=C(\C#N)c2nc3ccccc3s2)CC1`: -15.9% (inactive); `CN(C)CCCN1C(=O)C(O)=C(C(=O)c2cc3ccccc3o2)C1c1ccccc1` (centres undefined): 8.55% (inactive).
Turning to `CCCCCCCC(=O)OCC(=O)[C@@]1(O)CC[C@H]2[C@@H]3CCC4=CC(=O)CC[C@]4(C)[C@H]3[C@@H](O)C[C@@]21C`, the activity change, negative = inhibition was -9.61% (inactive).
